Among all 1,200 compounds or so, about 290 (24%) were called active. Roughly 9% stayed inconclusive and do not appear here. Only a sample is shown. Entries with a potency or affinity are not part of this list. Values without a mark were called inactive. No rule for the calls is given here.
Assay: cytotoxicity in EBV lymphoblastoid cells, dose response, cytotoxicity control, cell-based, plate reader, cherry-picks, set 2 (AID 504882);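 also: 0% = neutral control wells and -100% = positive control wells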
Settings: EBV lymphoblastoid cells (LCL) viability; series mostly up to 19.5 µM; activity change, negative = cytotoxicity: at the top concentration
In the case of `Cc1ccc(S(=O)(=O)N2CCC[C@H]2C(=O)Nc2ccccc2C)cc1`, the “activity change, negative = cytotoxicity” value is reported as 2.08%.
With `Cc1ccc(C(=O)CSc2nnnn2C(C)C)c(C)c1` the “activity change, negative = cytotoxicity” value was 4.09%.
For `CN1CCc2cccc3c2C1Cc1ccc(O)c(O)c1-3` (stereo not given), the “activity change, negative = cytotoxicity” value was 12.1%.
With `O=C(Nc1cc(Cl)ccc1Cl)C1Cc2ccccc2O/C1=N\O` (stereo not given) the “activity change, negative = cytotoxicity” value was 5.33%.
For `CC(NC(=O)CCOc1ccccc1)c1ccccc1` (stereo not given), the “activity change, negative = cytotoxicity” value was 8.45%.
In the case of `COc1cc2c(CCNC(C)=O)c[nH]c2cc1Cl`, the “activity change, negative = cytotoxicity” value is reported as 12.4%.
With `COCC(=O)N(C)c1nnc(-c2ccccn2)s1` the “activity change, negative = cytotoxicity” value was 26%.
In the case of `CC1(C)CC(NS(=O)(=O)c2ccc(F)cc2)CC(C)(C)N1`, the “activity change, negative = cytotoxicity” value is reported as 26.8%.
In the case of `O=C(CC(c1ccc(F)cc1)c1ccco1)N1CCOCC1` (stereo not given), the “activity change, negative = cytotoxicity” value is reported as 0.708%.
With `COc1ccc(C(=O)C(CN2CCOCC2)c2ccccc2)cc1F` (stereo not given) the “activity change, negative = cytotoxicity” value was -82.4%.
For `O=C(Cn1cc(CNC(=O)C2CCCCC2)nn1)Nc1cc(C(F)(F)F)ccc1Cl`, the “activity change, negative = cytotoxicity” value was 9.71%.
In the case of `C=CC[N+](C)(C)C/C(Cl)=C(\Cl)c1ccccc1`, the “activity change, negative = cytotoxicity” value is reported as -1.08%.
With `O=C1CCc2cc(OCCCCc3nnnn3C3CCCCC3)ccc2N1` the “activity change, negative = cytotoxicity” value was 10.6%.
With `Cc1nnc(NC(=O)CSc2nnc(Cc3cccn3C)n2CCc2ccccc2)s1` the “activity change, negative = cytotoxicity” value was 45.3%.
In the case of `Cc1nnc(SCc2cnc(-c3ccc(C(C)C)cc3)s2)n1C`, the “activity change, negative = cytotoxicity” value is reported as 4.92%.
In the case of `COc1ccc(/C=N/N=C/c2ccc(OC)c(OC)c2)cc1OC`, the “activity change, negative = cytotoxicity” value is reported as 20.2%.
With `COc1cc(/C=C2/SC(=S)N(Cc3ccccc3)C2=O)ccc1OCC(=O)O` the “activity change, negative = cytotoxicity” value was 8.06%.
With `CCOc1ccc(S(=O)(=O)N2CCC(C(=O)NCCc3ccc(S(N)(=O)=O)cc3)CC2)cc1` the “activity change, negative = cytotoxicity” value was 10.4%.
With `NC(=O)c1ccccc1N/C=C/C(=O)c1cccs1` the “activity change, negative = cytotoxicity” value was -4.97%.
With `O=C(N/C(=C/c1ccc(Br)cc1)C(=O)N1CCOCC1)c1ccc(Br)o1` the “activity change, negative = cytotoxicity” value was 17.4%.
For `O=C(Nc1ncc(Br)s1)C(Cc1ccccc1)n1cccc1` (stereo not given), the “activity change, negative = cytotoxicity” value was -1.84%.
For `CN(C)CCC(c1ccccc1)c1ccccn1` (stereo not given), the “activity change, negative = cytotoxicity” value was 7.71%.
For `CCC(C)n1ncn(-c2ccc(N3CCN(c4ccc(OCC5COC(Cn6cncn6)(c6ccc(Cl)cc6Cl)O5)cc4)CC3)cc2)c1=O` (stereo not given), the “activity change, negative = cytotoxicity” value was 8.73%.
In the case of `Cn1cccc1/C=N/n1c(-c2ccc(Cl)cc2Cl)n[nH]c1=S`, the “activity change, negative = cytotoxicity” value is reported as 13.1%.
For `CCn1c(=O)c2c(cnn2C)c2ccccc21`, the “activity change, negative = cytotoxicity” value was -1.53%.
For `CC(=C/c1ccccc1)/C=N/n1c(-c2ccncc2)n[nH]c1=S`, the “activity change, negative = cytotoxicity” value was 5.21%.
In the case of `OC(CCCN1CCCCC1)(c1ccccc1)c1ccccc1`, the “activity change, negative = cytotoxicity” value is reported as 14.8%.
For `COc1ccc(N2C(=O)C(Cl)=C(NCc3ccccc3)C2=O)cc1`, the “activity change, negative = cytotoxicity” value was 21.9%.
In the case of `COC(=O)[C@@]1(C)[C@H]2C(=O)N(Cc3ccccc3)C(=O)[C@H]2[C@H]2CN=C(SCc3ccc(Cl)cc3)N21`, the “activity change, negative = cytotoxicity” value is reported as 14.4%.
In the case of `CC(C)Nc1nnc(SCC(=O)c2c(N)n(Cc3ccccc3)c(=O)n(C)c2=O)s1`, the “activity change, negative = cytotoxicity” value is reported as -5.09%.
In the case of `CCN(C(=O)c1cc(OC)c(OC)c(OC)c1)C1CCCCC1`, the “activity change, negative = cytotoxicity” value is reported as 4.8%.
In the case of `COC(=O)C1=NNC(C(=O)OC)C1c1ccccc1` (stereo not given), the “activity change, negative = cytotoxicity” value is reported as 10.5%.
In the case of `Cn1c(=O)c2c(ncn2CC(=O)Nc2cc(S(=O)(=O)N3CCCCC3)ccc2O)n(C)c1=O`, the “activity change, negative = cytotoxicity” value is reported as 22.4%.
In the case of `COCCN1Cc2cccc(C(=O)N3CCN(c4cc(C)ccc4C)CC3)c2C1=O`, the “activity change, negative = cytotoxicity” value is reported as -0.546%.
For `O=C(Nc1cc(C(F)(F)F)cc(C(F)(F)F)c1)Nc1cnn(-c2ccc([N+](=O)[O-])cc2)c1C(F)(F)F`, the “activity change, negative = cytotoxicity” value was -5.69%.
With `CCOCCCn1cnc2c3cc(F)ccc3n(C)c2c1=O` the “activity change, negative = cytotoxicity” value was 4.71%.
With `CCOC(=O)CCSc1nc(N2CCOCC2)c2c(c1C#N)CC(C)(C)OC2` the “activity change, negative = cytotoxicity” value was 20.7%.
For `COc1ccc(-c2cn3nc4c(nc3n2)CCCC4)cc1`, the “activity change, negative = cytotoxicity” value was -0.376%.
For `COc1cccc(C(=O)OCn2nnc3ccccc3c2=O)c1OC`, the “activity change, negative = cytotoxicity” value was 17.8%.
With `Nc1nc(N)nc(-c2cc(Cl)ccc2Cl)n1` the “activity change, negative = cytotoxicity” value was 11.4%.
For `O=C(COc1ccc2ccccc2c1)NCCNC(=O)COc1ccc2ccccc2c1`, the “activity change, negative = cytotoxicity” value was 13.9%.
With `O=c1c2cnn(-c3ccccc3)c2nc(-c2cccs2)n1-c1ccc(Br)cc1` the “activity change, negative = cytotoxicity” value was -8.44%.
With `CC1CC(C)CN(S(=O)(=O)c2ccc(NC(=O)CCN3C(=O)C4CC=CCC4C3=O)cc2)C1` (stereo not given) the “activity change, negative = cytotoxicity” value was 10.9%.
For `COc1ccc(S(=O)(=O)NCC(c2cccnc2)N2CCN(c3ccc(F)cc3)CC2)cc1C` (stereo not given), the “activity change, negative = cytotoxicity” value was 13.6%.
In the case of `Cc1nc2ncccn2c1-c1csc(Nc2ccccc2)n1`, the “activity change, negative = cytotoxicity” value is reported as -27.8%.
With `CC(=O)c1sc(NC(=O)C2COc3ccccc3O2)nc1C` (stereo not given) the “activity change, negative = cytotoxicity” value was 10.2%.
For `O=C(COC(=O)c1cc2ccccc2cc1O)NCc1ccccc1`, the “activity change, negative = cytotoxicity” value was 18%.
In the case of `CCNc1nc(CN2CCOCC2)nc2sc3c(c12)CCC3`, the “activity change, negative = cytotoxicity” value is reported as 12%.
For `O=c1c(O)c(-c2ccc(O)c(O)c2)oc2cc(O)cc(O)c12`, the “activity change, negative = cytotoxicity” value was 2.22%.
For `O=C(O)[C@@H]1[C@H]2C[C@H]3c4[nH]c5ccccc5c4CCN3C[C@@H]2CC[C@@H]1O`, the “activity change, negative = cytotoxicity” value was 5.86%.
With `CC1=NN(C(N)=S)C(=O)C1N=Nc1cccc(C(=O)O)c1` (stereo not given) the “activity change, negative = cytotoxicity” value was 22%.
For `Cc1ccc(C(=O)Nc2ccc3c(c2)OCCO3)c(Cl)c1`, the “activity change, negative = cytotoxicity” value was 3.86%.
With `Cc1ccc(C)c(S(=O)(=O)N2CCN(C(=O)c3ccc(C)s3)CC2)c1` the “activity change, negative = cytotoxicity” value was 0.259%.
With `N#Cc1c(Nc2ccccc2)sc(C(=O)c2ccc(F)cc2)c1N` the “activity change, negative = cytotoxicity” value was 15.1%.
In the case of `CNC(=S)Nc1ccc2nc(C)c(C)nc2c1`, the “activity change, negative = cytotoxicity” value is reported as 19.5%.
